In PubChem BioAssay AID777 (Sanford-Burnham Center for Chemical Genomics, 2007):
Hit rate of the full screen: of about 96,000 compounds, about 19,000 (20%) were called active.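 The calls were made as follows: active = blocking of liver enzyme CYP2C9 beyond about 50% at 5 µM (limit read from the data); inactive = the rest.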 The list is a sample of the results.

The compounds below were run against Cytochrome P450 2C9 (Homo sapiens) (UniProt P11712) (assay: blockers of cytochrome P450 2C9 activity – biochemical, luminescence, ADME assay, primary screen (AID 777)). Conditions: CYP2C9 Supersomes, luciferin-H conversion, at 5 µM, stronger effect = higher value.
Cytochrome P450 2C9 (Homo sapiens), sequence (P11712 whole entry, looked up): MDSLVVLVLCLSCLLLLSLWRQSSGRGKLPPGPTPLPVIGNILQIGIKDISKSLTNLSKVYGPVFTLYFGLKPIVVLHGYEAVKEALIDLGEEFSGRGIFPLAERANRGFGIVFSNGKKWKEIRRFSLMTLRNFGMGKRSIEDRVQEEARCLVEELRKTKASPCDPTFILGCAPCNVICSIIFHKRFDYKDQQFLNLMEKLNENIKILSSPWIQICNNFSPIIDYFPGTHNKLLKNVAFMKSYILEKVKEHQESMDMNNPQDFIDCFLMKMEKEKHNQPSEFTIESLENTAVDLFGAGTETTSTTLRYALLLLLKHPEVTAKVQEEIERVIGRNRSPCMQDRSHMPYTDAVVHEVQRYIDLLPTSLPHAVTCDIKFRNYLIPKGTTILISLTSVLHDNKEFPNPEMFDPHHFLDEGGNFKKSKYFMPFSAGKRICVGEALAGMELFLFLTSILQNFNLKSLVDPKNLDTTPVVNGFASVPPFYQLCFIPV

inhibition, inactive:
CCCCNC(=O)CSc1nccn1Cc1ccccc1 23%
O=Cc1c(N2CCN(c3cccc(Cl)c3)CC2)nc2ccccn2c1=O 49.1%
O=C(CSCc1ccccc1)N1CCc2ccccc21 -12.4%
Cc1ccc(SCc2cc(=O)[nH]c(N3CCCCC3)n2)cc1 14.9%
CCOc1cc(C2C(C(=O)OC)=CN(C3CCCC3)C=C2C(=O)OC)cc(Br)c1O -9.6%
CC(C)c1ccc(NS(=O)(=O)c2cn(C)c(=O)n(C)c2=O)cc1 -7.9%
COC(=O)Nc1ncc(CN2CCCCC2)s1 3.8%
CCn1c(C)nc2cc(C(=O)NNS(=O)(=O)c3ccc(C)cc3C)ccc21 -5.3%
O=[N+]([O-])c1c(NCCO)cc(Sc2nc3ccccc3s2)c2nonc12 12.3%
COc1ccccc1NC(=O)CN1CCN(S(=O)(=O)c2ccc(Br)cc2)CC1 -0.8%
CCC(C)(C(=O)NC1CCCC1)N(C(=O)CNC(C)=O)c1ccc(C)cc1 (configuration not stated) 2.8%
COc1ccc(Cc2nnc(SC)[nH]c2=O)cc1 37.8%
ONC(=Nc1ccc(Cl)cc1)c1ccccc1Cl 40.4%
N#CC(=C1CCCC1)c1nc(-c2ccc(Cl)cc2)cs1 -6.8%
O=c1oc2cc(O)ccc2cc1-c1ccc(F)cc1 27.8%
CSc1ccc(S(=O)(=O)NCc2ccc(Cl)cc2)cc1 -49.2%
O=C(Nc1cccc2cccnc12)c1cccc(N2C(=O)CCC2=O)c1 -71.6%
CC(=O)N1CCN(CCN=CC2=C(O)CC(C)(C)CC2=O)CC1 4%
CCOC(=O)CNC(=O)CSc1nnc(COc2ccc(Cl)cc2)n1CC 19.6%
CCN(CC)CCCNC(=O)CCc1ccccc1 1.4%
COc1ccc(CCNC(=O)CCn2c(=O)oc3ccccc32)cc1OC 8.1%
CC(C)(C)NC(=O)CN(Cc1cccs1)C(=O)CNS(=O)(=O)c1ccccc1 26.8%
COc1ccc2[nH]c(=O)c(CN(CC3CCCO3)C(=O)Nc3ccccc3)cc2c1 (configuration not stated) 19.4%
O=S(=O)(c1cccs1)N1CCc2ccccc2C1 -206%
CCC1C(C#N)=C(SC)NC2=C1C(=O)CC(C)(C)C2 (configuration not stated) 19%
Cc1cc(C(F)F)n2nc(C(=O)Nc3ccc(S(=O)(=O)NC45CC6CC(CC(C6)C4)C5)cc3)nc2n1 24.7%
Cc1cccc(NC(=S)Nc2ccc(Br)cc2)c1 2.2%
Cc1ccc(C(=O)NC2CCN(C(=O)N3CCOCC3)CC2)cc1 -6.4%
c1ccc2cc3[nH]c(CN4CCCCC4)nc3cc2c1 41.8%
CCN(CC)P(=O)(C(NC(=O)OC)C(F)(F)C(F)(F)C(F)(F)C(F)F)N(CC)CC (configuration not stated) 21%
Cc1ccc(-c2noc(CSc3nnc(-c4cccs4)n3C)n2)cc1 13%
Cc1ccc(-n2c(C)cc(/C=N/Nc3ccc([N+](=O)[O-])cn3)c2C)c(C)c1 13.3%
COc1ccc(NC(=O)C(NC(C)=O)C(=O)NCc2ccccc2Cl)cc1 (configuration not stated) 37.2%
COCC(=O)Nc1ccc(Br)cc1 -12.9%
O=C(NCCC1=CCCCC1)C1CCN(Cc2cnn(-c3ccccc3)c2-n2cccc2)CC1 48.5%
CCCCc1nc2c(=O)[nH]c3ccccc3c2o1 -4.4%
Cc1cccc(OCC(O)Cn2c(=N)n(CCN3CCOCC3)c3ccccc32)c1 (configuration not stated) -8.4%
O=C(COc1ccccc1)NCCc1nc2ccccc2[nH]1 28.6%
Cc1noc(C)c1S(=O)(=O)NCCc1ccc(S(N)(=O)=O)cc1 -3.8%
CCOC(=O)Cc1c(C)nc2c(C#N)c(C)nn2c1C -3.2%
CC1Cc2ccccc2N1C(=O)CSc1nnc(-c2ccc(S(=O)(=O)N3CCCCC3)cc2)o1 (configuration not stated) 31.7%
O=C(NC(C(=O)NCCN1CCOCC1)C12CC3CC(CC(C3)C1)C2)C1CCCCC1 (configuration not stated) 18.3%
Cc1nc2cc(NC(=O)NCc3ccccc3)ccc2o1 -5.6%
c1n[nH]c(NCc2ccc3c(c2)OCO3)n1 1%
CCOC(=O)N1CCN(c2c(NCCCN3CCCC(C)C3)c(=O)c2=O)CC1 (configuration not stated) 18.1%
CSc1ccc(/C=N\NC(=O)COc2ccc(Cl)cc2Br)cc1 36%
O=C(COc1ccc(Cl)cc1)NCCC1=CCCCC1 40.4%
COc1cc(OC)c(-n2c(C)cc(C=O)c2C)cc1Cl 16.9%
O=C(NC1CC1)c1ccc2c(c1)NC(=O)c1ccccc1S2 11.1%
CCC(c1nnnn1Cc1ccco1)N(CCc1ccccc1)Cc1cc2cccc(C)c2[nH]c1=O (configuration not stated) 29%
CCOCCCNC(=O)Cc1cc(=O)[nH]c(=O)[nH]1 -6.2%
COc1cccc(/C=N\Nc2nncc(-c3ccccc3)n2)c1 5.6%
Fc1ccc(N2N=C(c3cccs3)CC2c2ccco2)c(F)c1 (configuration not stated) 15.7%
COc1cccc(-c2nnc(N(C)C(=O)c3ccno3)s2)c1 2.4%
COc1cc2c(cc1OC)C(c1ccncc1)CC(=O)N2 (configuration not stated) 34.4%
CN1CC(c2ccccc2)C2(COc3ccccc3C2=O)C12C(=O)Nc1ccccc12 (configuration not stated) 20.5%
CCNC(=O)CN(c1ccc(C)cc1)S(=O)(=O)c1ccc(SC)cc1 26.9%
O=C(CSCc1ccccc1Cl)NNC(=O)c1ccccc1 -1.6%
Cc1nc2ccccc2cc1OCc1ccc(F)cc1 47.1%
O=C(C1CCC1)N1CCc2cc(S(=O)(=O)NCc3cccnc3)ccc21 32.9%
CCOC(=O)c1cnn(Cc2ccccc2Cl)c1N 22%
O=C(CSc1ncn[nH]1)Nc1ccnc2ccccc12 35.2%
CCCC(=O)C1CCN(Cc2ccccc2)CC1 -8.7%
CCc1c(C)sc(NC(=O)OC)c1C(=O)N1CCOCC1 -10.7%
COC(=O)Cc1c(C)c2ccc(OCC(=O)NCc3ccc4c(c3)OCO4)cc2oc1=O 36.1%
Cc1cccc(NC(=O)Cn2cc(C(=O)c3ccco3)c3ccccc32)c1 27.3%
CN(CCO)Cc1csc2ccc(Br)cc12 -22.8%
O=C(Cn1cc2c(n1)CCCCC2)NCCN1CCOCC1 -11.3%
CCc1nnc(NC(=O)CCC(=O)NCc2ccccc2OC)s1 -14.5%
Cc1ccc(CNC(=O)CCNC(=O)Cn2ccc3ccccc3c2=O)cc1 -18.8%
COc1ccc(OC)c(C(=O)c2coc3ccc(O)c(CN4CCOCC4)c23)c1 22%
O=C(CSc1nnc(-c2ccco2)n1-c1ccccc1)NCCc1ccccc1 30.9%
O=C(CS(=O)(=O)Cc1ccccc1)Nc1cccnc1 -3.4%
COc1ccc(-n2nnnc2SCC(=O)Nc2ccccc2)cc1 -7.3%
COc1ccc(F)cc1S(=O)(=O)Nc1ccc2c(c1)OCO2 39.7%
FC(F)(F)COc1nc(N2CCCCC2)nc(N2CCNCC2)n1 -4.2%

inhibition, active:
COc1cc(-c2noc(C3CCCN(S(=O)(=O)c4cccc(Cl)c4)C3)n2)cc(OC)c1OC (configuration not stated) 85.3%
Clc1ccc2c(c1)C1=C(C(c3ccncc3)O2)C(c2ccc(Br)cc2)n2ncnc2N1 (configuration not stated) 82%
COC(=O)c1[nH]c2ccccc2c1NC(=O)CN1CCCc2ccccc21 88.7%
COc1ccc(S(=O)(=O)Nc2ccc(F)cc2)c(C)c1C 66.9%
O=C(NCc1ccccn1)c1ccc2nc(-c3ccco3)c(-c3ccco3)nc2c1 67.3%
COc1cc(-c2nc(-c3ccncc3)no2)cc(OC)c1OC 76.6%
CCOC(=O)CSc1nc2c(c(=O)n(C)c(=O)n2C)n1Cc1ccccc1F 60.5%
O=C(Cn1c(=O)n(Cc2ccco2)c(=O)c2ccccc21)NCC1CCCO1 (configuration not stated) 57.3%
CCCc1cc(=O)[nH]c(SCc2ccc(C#N)cc2)n1 60.3%
O=S(=O)(c1ccccc1)N(CC(O)CN1CCCCC1)c1ccccc1 (configuration not stated) 56%
c1ccc(CSc2nnc(-c3ccco3)c(-c3ccco3)n2)cc1 72.9%
COc1ccccc1OCCNc1cc(N2CCOCC2)ccc1[N+](=O)[O-] 55.8%
Cc1ccc(NC(=S)NC(NC(=O)Cc2cccc3ccccc23)C(Cl)(Cl)Cl)cc1 (configuration not stated) 96.6%
CC1(C)CCCC2=C1CC1C(=O)N(c3ccccc3)C(=O)C1C2 (configuration not stated) 90.7%
Cc1ccc(-c2noc(CSc3nnnn3-c3ccccc3)n2)cc1 85.5%
Cc1cc(=O)n2nc(N3CCCC(C(=O)NCCC4=CCCCC4)C3)sc2n1 (configuration not stated) 61.7%
O=C(CN1CCOCC1)N1CCCc2c1c(=O)oc1ccc(OCc3ccccc3)cc21 72.5%
O=C(CC(O)(C(F)(F)F)C(F)(F)F)Nc1ccc(Cl)c(Cl)c1 65%
O=c1cc(Cn2nnc(-c3ccc(Cl)cc3)n2)nc2sccn12 63.5%
CCOC(=O)c1sc2nc(CSCC(=O)OCc3ccc(C(=O)OC)o3)[nH]c(=O)c2c1C 54.4%
O=C(CN1CCN(c2ccc(F)cc2)CC1)Nc1cccc(C(F)(F)F)c1 82.8%
